{"source": "PubChem BioAssay (NCATS)", "note": "Inconclusive results are not listed. A call without a number means that no potency is given here. Active and inactive are the calls of the source. Calls come from the whole dose curve; as a rule, active = well fitted curve in the direction sought with a large enough effect; inconclusive = small, poorly fitted or top-dose-only effect, or another doubt; inactive = no such curve, though single readings can be large; an effect the other way counts as inactive or inconclusive."}
{"target": "Luciferin 4-monooxygenase (Photinus pyralis) (UniProt P08659)", "test": "Primary firefly luciferase (FLuc) qHTS assay for identification of artifact compounds. (AID 1845220); note: nearly all actives have a fitted effect of over 60% in size", "settings": "purified firefly luciferase, luminescence, 5 min; series mostly up to 54.1 µM", "in_short": "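FLuc 10 nM; luciferin 10 uM; ATP 10 uM; Tris-acetate pH 7.6, Mg-acetate 10 mM; 15 min RT preincubation; 5 min reaction; luminescence.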"}
{"smiles": "C=C1C(=O)OC2CC(COC(=O)C(C)C)=C(C(C)CCCOC(C)=O)[C@@H](OC(C)=O)C12", "note": "(stereo partly drawn)", "Potency": "inactive"}
{"smiles": "COC(=O)/C=C/c1ccc(O[C@@H]2O[C@H](CO)[C@@H](O)[C@H](O)[C@H]2O)cc1", "Potency": "inactive"}
{"smiles": "COc1cc2c(c(OC)c1O)C(c1ccc(O)cc1)C1C(=O)OC3C(COC(=O)C1=C2)OC(CO)(OC1OC(COC(=O)/C=C/c2ccc(OC4OC(C)C(O)C(O)C4O)cc2)C(O)C(O)C1O)C3O", "note": "(stereo not drawn)", "activity change, negative = inhibition": "-10.6% [at 11.6 µM] (inactive)"}
{"smiles": "N#CN1CCC[C@@H](n2nc(-c3ccc(Oc4ccc(F)cc4F)cc3)c(C(N)=O)c2N)C1", "Potency": "inactive"}
{"smiles": "OC[C@H]1O[C@@H](OCCc2ccccc2)[C@H](O)[C@@H](O)[C@@H]1O", "Potency": "inactive"}
{"smiles": "O=C(O)CC/C=C\\C[C@H]1CO[C@@H](c2ccccc2Cl)O[C@H]1c1ccccc1O", "Potency": "inactive"}
{"smiles": "COc1cc(C(=O)OCC2=CCC3C(C(=O)O)=COC(O[C@@H]4O[C@H](CO)[C@@H](O)[C@H](O)[C@H]4O)C23)ccc1O", "note": "(stereo partly drawn)", "Potency": "inactive"}
{"smiles": "CC1(C)C[C@@H]2[C@H](C1)[C@@]1(C)C[C@]13C(O)OC[C@]3(O)[C@H]2O", "note": "(stereo partly drawn)", "Potency": "inactive"}
{"smiles": "CC/C=C/C=C/C1(C)OC(CC(CO)OC)=CC1=O", "note": "(stereo not drawn)", "Potency": "inactive"}
{"smiles": "COc1cc(C)c(C(=O)O[C@@H]2[C@H](O)[C@@H](CO)O[C@H]2n2ccc(=O)[nH]c2=O)c(OC)c1", "Potency": "inactive"}
{"smiles": "CO[C@H]1c2cc(C(C)C)c(O)c(O)c2[C@@]23CCCC(C)(C)C2[C@@H]1OC3=O", "note": "(stereo partly drawn)", "Potency": "inactive"}
{"smiles": "C=C1CC/C=C(/C(=O)O)CCC2C1CC2(C)C", "note": "(stereo not drawn)", "Potency": "inactive"}
{"smiles": "COC(=O)C1=COC(OC2OC(CO)C(O)C(O)C2O)C2C(COC(=O)/C=C/c3ccc(O)c(O)c3)C(O)C(O)C12", "note": "(stereo not drawn)", "Potency": "inactive"}
{"smiles": "C=C1CCC2[C@@](C)(C(=O)O)CCC[C@@]2(C)[C@@H]1CCc1ccoc1", "note": "(stereo partly drawn)", "Potency": "inactive"}
{"smiles": "COCCN1CCC(C(=O)NO)(S(=O)(=O)c2ccc(Oc3ccc(OC(F)(F)F)cc3)cc2)CC1", "Potency": "inactive"}
{"tested_on": "not listed separately", "test": "Primary fluorescence-based thiol-reactive (MSTI) qHTS assay for identification of artifact compounds. (AID 1845221); note: nearly all actives have a fitted effect of over 65% in size; note: potency is the fitted concentration of half-maximal effect;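 for activity change, negative = thiol reactive: thiol-reactive compounds lower the probe fluorescence signal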", "settings": "MSTI thiol-reactivity probe, 1 h; series mostly up to 53.8 µM", "in_short": "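Curve-fitted percent inhibition (4-parameter Hill) derived from fluorescence, Ex 525/Em 598 nm, scaled with Acetyl-MSTI and MSTI; 1 h incubation at room temperature.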"}
{"smiles": "CC(C)=CC1C[C@](C)(O)[C@@H]2[C@H]3CCC4[C@@]5(C)CC[C@H](O[C@@H]6OC[C@H](O)[C@H](O[C@@H]7O[C@H](CO[C@@H]8O[C@H](CO)[C@@H](O)[C@H](O)[C@H]8O)[C@@H](O)[C@H](O)[C@H]7O)[C@H]6O[C@@H]6O[C@@H](C)[C@H](O)[C@@H](O)[C@H]6O)C(C)(C)[C@@H]5CC[C@@]4(C)[C@@]34CO[C@@]2(C4)O1", "note": "(stereo partly drawn)", "activity change, negative = thiol reactive": "458% [at 11.5 µM] (inactive)"}
{"smiles": "CC(=O)c1[nH]cc(CCC(=O)O)c1CC(=O)O", "Potency": "inactive"}
{"smiles": "CN1C(=O)N(c2cc(Cl)cc(Cl)c2)C(=O)[C@@]1(C)Cc1ccc(Br)cc1", "Potency": "inactive"}
{"smiles": "CC(=O)OC1C(O)C(C)(O)C(/C=C/C(=O)O)C2(C)CCCC(C)(C)C12", "note": "(stereo not drawn)", "Potency": "inactive"}
{"smiles": "CNc1nc(C)nc(N[C@H]2CCC[C@@H](C(=O)NCc3ccc(C#N)cc3C(F)(F)F)C2)n1", "Potency": "inactive"}
{"smiles": "CC1=C2CC(=O)C(C)CC/C=C(\\C)CC2(O)OC1=O", "note": "(stereo not drawn)", "Potency": "inactive"}
{"smiles": "CC(NC(=O)c1ccccc1N)C(=O)O", "note": "(stereo not drawn)", "Potency": "inactive"}
{"smiles": "C/C(=C\\CCC(C)C1CC(O)C2(C)C3CCC4C(C)(C)C(OC5OCC(O)C(O)C5O)CCC45CC35CC(O)C12C)C(=O)O", "note": "(stereo not drawn)", "Potency": "inactive"}
{"smiles": "COc1c(C)c(OCC=C(C)C)cc2c1CNC2=O", "Potency": "inactive"}
{"smiles": "CC(C)/C=C1/NC(=O)C(C(C)C)n2c1nc1c(O)cccc1c2=O", "note": "(stereo not drawn)", "Potency": "inactive"}
{"smiles": "N[C@@H](CCNCc1ccc(Cl)cc1)C(=O)N1CCCCC1", "Potency": "inactive"}
{"smiles": "CC(=O)OC12CC(C)C(O)C1/C=C(/COC1OC(CO)C(O)C(O)C1O)CCC1C(/C=C(\\C)C2=O)C1(C)C", "note": "(stereo not drawn)", "Potency": "inactive"}
{"smiles": "OC[C@@]1(O)CO[C@H](OC[C@H]2O[C@@H](OC(CCCCc3ccc(O)cc3)CCc3ccc(O)cc3)[C@H](O)[C@@H](O)[C@@H]2O)[C@@H]1O", "note": "(stereo partly drawn)", "Potency": "inactive"}
{"smiles": "C/C(=C/CO)CC[C@H]1[C@]2(C)C[C@H](O)CC(C)(C)[C@H]2CC[C@]1(C)O", "Potency": "inactive"}
{"smiles": "C=C1C2(C)CC3C4(C)OC(C5OC56C4=CC(=O)OC6(C)C)C3(C)C13C(=O)OC(C)C3(O)C2=O", "note": "(stereo not drawn)", "Potency": "inactive"}
{"smiles": "C=C(C)[C@@H]1CC[C@]2(C(=O)O)CC[C@]3(C)[C@H](CCC4[C@@]5(C)CCC(=O)C(C)(C)C5C(O)C[C@]43C)C12", "note": "(stereo partly drawn)", "Potency": "inactive"}
{"smiles": "NC(=O)c1ccc(F)c2c1C[C@@H](N(C1CCC1)C1CCC1)CO2", "Potency": "inactive"}
{"smiles": "CC1(C)C=Cc2c(ccc3c2[N+]([O-])=C2C3(O)CC34NC(=O)C5(CCCN5C3=O)CC4C2(C)C)O1", "note": "(stereo not drawn)", "Potency": "4.12 µM (active)"}
